Source: PubChem BioAssay (National Center for Advancing Translational Sciences (NCATS))
Sampled rows, rich in hits. Any-hit rate of the full collection: about 12%.
Pf growth 96h – P. falciparum growth inhibition at 96 hour, primary screen for plastid delayed-death inhibitors; P. falciparum luciferase reporter growth, 96 h; Potency, µM (series often up to 28.7 µM), inactives show at the top dose activity change, negative = inhibition, actives largely listed as inhibitors; 320,000 compounds, 6.9% hits; AID 504834; note: % is set by controls: 0 for no effect and ±100 for the full control effect
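P. falciparum expressing integrated firefly luciferase grown in erythrocytes (2% hematocrit, 0.05% parasitemia final) with compounds for 96 hours at 37 C, 5% CO2. Growth inhibition read as loss of luminescence after adding luciferase detection reagent.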
AmpC inh no detg – AmpC beta-lactamase inhibition without detergent | P00811 | 330,000 compounds, 0.52% hits | Potency, µM (highest dose often 57.1 µM), without a hit: at the top dose activity change, negative = inhibition, hits mostly inhibitors | AmpC nitrocefin hydrolysis, absorbance 480 nm, 0.0001% Triton;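 note: plate controls were no compound for no effect and no enzyme for full effect; nearly all actives have a fitted effect of over 20% in size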
Target sequence (P00811 whole entry, looked up): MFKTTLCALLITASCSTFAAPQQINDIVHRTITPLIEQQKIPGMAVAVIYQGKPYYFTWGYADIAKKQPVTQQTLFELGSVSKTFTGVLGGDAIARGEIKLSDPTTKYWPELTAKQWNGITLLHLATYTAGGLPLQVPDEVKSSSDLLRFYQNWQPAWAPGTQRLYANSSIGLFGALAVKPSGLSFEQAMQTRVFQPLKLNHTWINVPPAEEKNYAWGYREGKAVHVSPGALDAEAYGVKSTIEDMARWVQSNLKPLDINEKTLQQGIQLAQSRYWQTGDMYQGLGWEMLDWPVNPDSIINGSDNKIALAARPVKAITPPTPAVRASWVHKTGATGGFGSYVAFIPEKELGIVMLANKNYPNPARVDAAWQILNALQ
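AmpC (5.3 nM in the dispensed reagent) in 20 mM phosphate pH 7.0 with 0.01% (detergent screen) or 0.0001% Triton X-100 was preincubated with compounds for 15 min at room temperature. Nitrocefin was then added from an 800 uM solution, and hydrolysis was followed at 480 nm.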
SARS PLpro yeast – SARS-CoV PLP inhibition in yeast; S. cerevisiae expressing SARS-CoV PLpro, growth rescue; Potency, µM (series often up to 32.9 µM), inactives show at the top dose activity, positive = growth rescue, most hits filed as activators; 330,000 compounds, 0.19% hits; AID 485353; calls by dose curve; note: 0% is about no effect; nearly all actives have a fitted effect of over 55% in size
Pf growth 48h – P. falciparum growth inhibition at 48 hours (one generation) | P. falciparum luciferase growth in erythrocytes, 48 h | Potency, µM (doses to about 28.7 µM), for inactives: at the top dose activity change, negative = inhibition, usual class: inhibitors | 310,000 compounds, 5.9% hits; note: % is set by controls: 0 for no effect and ±100 for the full control effect
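Firefly luciferase activity from engineered P. falciparum reports growth; inhibitors lower the luminescent signal. Cultures contained 2% hematocrit erythrocytes at 0.1% final parasitemia.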
AmpC detergent – AmpC beta-lactamase inhibition with detergent present; 370,000 compounds, 0.041% hits; P00811; Potency, µM (top dose mostly 114 µM), inactives show at the highest dose activity change, negative = inhibition, usual class: inhibitors; AmpC hydrolysis of nitrocefin, absorbance 480 nm, 0.01% Triton;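 note: 0% = no-compound wells and -100% = no-enzyme wells; nearly all actives have a fitted effect of over 25% in size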
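AmpC (5.3 nM in the dispensed reagent) in 20 mM phosphate pH 7.0 with 0.01% (detergent screen) or 0.0001% Triton X-100 was preincubated with compounds for 15 min at room temperature. Nitrocefin was then added from an 800 uM solution, and hydrolysis was followed at 480 nm.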
Sm TGR block – blocks Schistosoma mansoni thioredoxin glutathione reductase. Q962Y6. purified TGR, DTNB reduction, TNB absorbance 405 nm. Potency, µM (top dose mostly 114 µM), inactives show at the highest dose activity change, negative = inhibition, hits mostly inhibitors. 360,000 compounds, 3% hits. AID 485364; note: % is set by controls: 0 for no effect and ±100 for the full control effect; nearly all actives have a fitted effect of over 60% in size
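Kinetic colorimetric format: TGR-catalysed, NADPH-driven DTNB reduction monitored via TNB absorbance. Enzyme dispensed at 20 nM; compound exposure 15 min at room temperature before reaction start.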
Active calls of the source: *; [ ] = dose if it differs, or a comment. Unless noted, calls come from the whole dose curve; as a rule, active = well fitted curve in the direction sought with a large enough effect; inconclusive = small, poorly fitted or top-dose-only effect, or another doubt; inactive = no such curve, though single readings can be large; an effect the other way counts as inactive or inconclusive. Potency is the fitted concentration of half-maximal effect.

`Cc1ccc(C(=O)Oc2ccccc2N2CCOCC2)cc1` gave Pf growth 96h 18%, AmpC inh no detg 12%, SARS PLpro yeast -3%, Pf growth 48h 16%, AmpC detergent -2% and Sm TGR block 11%.
For Cc1cc2c(OCC(O)CNCc3ccco3)cccc2[nH]1 (stereo not drawn) the results were Pf growth 96h 3.3µM*, AmpC inh no detg -10%, SARS PLpro yeast 0%, Pf growth 48h 2.9µM*, AmpC detergent -4% and Sm TGR block -31%.
Screening O=c1[nH]c(=O)n(-c2cccc(F)c2)c(O)c1/C=C1\C=Nc2ccccc21 returned Pf growth 96h 7%, AmpC inh no detg -40%, SARS PLpro yeast 5%, Pf growth 48h 10%, AmpC detergent -6% and Sm TGR block 35µM*.
For CCC(=O)Nc1nc(C)c(-c2csc(Nc3cccc(O)c3)n2)s1 the results were Pf growth 96h -19%, AmpC inh no detg 16µM*, SARS PLpro yeast 0%, AmpC detergent inconclusive and Sm TGR block -18%.
For Cn1nnnc1SCC(=O)Nc1ccc(Br)cc1Cl the results were AmpC inh no detg -14%, SARS PLpro yeast -18%, Pf growth 48h 8%, AmpC detergent inconclusive and Sm TGR block 28µM*.
For COc1cc(NC(=O)Cn2nc(C(F)(F)F)c3c2CCCC3)cc(OC)c1OC the results were AmpC inh no detg 71%, SARS PLpro yeast 23%, Pf growth 48h 10µM*, AmpC detergent 21% and Sm TGR block 0%.
`COc1ccc(NC(=O)Cn2nnc(C(=O)NCc3ccccc3Cl)c2N)cc1Cl` gave AmpC detergent -1% and Sm TGR block -3%.
`Cn1c(Cc2ccc3c(c2)OCO3)nnc1SCC(=O)N1CCc2ccccc2C1` gave Pf growth 96h 5%, AmpC inh no detg 25%, SARS PLpro yeast 5%, Pf growth 48h -15%, AmpC detergent -12% and Sm TGR block 45µM*.
COc1cc2c3c(c1)/C(=C1/SC(NC(C)=O)=NC1=O)C(=O)N3C(C)(C)C=C2C was read as AmpC inh no detg -31%, SARS PLpro yeast inconclusive, Pf growth 48h -22%, AmpC detergent 0% and Sm TGR block 40µM*.
`O=C(NCCOc1ccccc1)C1=CC=CN2CCS(=O)(=O)N=C12` gave AmpC inh no detg 5% and SARS PLpro yeast -7%.
`CCOC(=O)[C@H]1[C@H]2COc3ccc(Br)cc3[C@@H]2N2C(=O)c3cc(F)c(F)cc3NC(=O)[C@@]12C` gave Pf growth 96h inconclusive, AmpC inh no detg -29%, SARS PLpro yeast 5%, Pf growth 48h 17µM*, AmpC detergent 0% and Sm TGR block 6%.
`O=C(O)c1cc(=O)c2ccccc2[nH]1` gave Pf growth 96h 4%, AmpC inh no detg -12%, SARS PLpro yeast 12%, Pf growth 48h 13%, AmpC detergent -1% and Sm TGR block 7%.
For COC(=O)c1cc(NC(=O)c2ccc(OC)cc2)c(=O)oc1C the results were Pf growth 96h 47%, AmpC inh no detg -6%, SARS PLpro yeast 2%, Pf growth 48h -37%, AmpC detergent -10% and Sm TGR block -9%.
For COc1ccc([N+](=O)[O-])cc1NCC(=O)Nc1cc(S(=O)(=O)N2CCCCC2)ccc1C the results were Pf growth 96h inconclusive, AmpC inh no detg -8%, SARS PLpro yeast -2%, Pf growth 48h 12µM*, AmpC detergent 2% and Sm TGR block 0%.
For COc1cc(NC(=O)c2cnc(N)o2)cc(C(=O)Nc2cccc(C(F)(F)F)c2)c1 the results were Pf growth 96h 13µM*, AmpC inh no detg 8%, SARS PLpro yeast -4%, Pf growth 48h 10µM*, AmpC detergent 0% and Sm TGR block 0%.
COc1ccc(N=C2SC(CC(=O)Nc3ccccc3OC)C(=O)N2Cc2ccco2)cc1 (stereo not drawn) was read as Pf growth 96h inconclusive, AmpC inh no detg -8%, SARS PLpro yeast -6%, Pf growth 48h -78%, AmpC detergent 6% and Sm TGR block 50µM*.
`COc1ccc(-c2csc3nc(C)nc(N4CCC(C)CC4)c23)cc1OC` gave Pf growth 96h -22%, AmpC inh no detg 37%, SARS PLpro yeast 2%, Pf growth 48h -6%, AmpC detergent -2% and Sm TGR block 7%.
Screening Cc1nc2nc(SCC(=O)NCc3ccccc3Cl)nn2c(C)c1Cc1ccccc1 returned AmpC detergent -5% and Sm TGR block -1%.
For C#CCNC(=O)C1=C[C@@H](c2ccc(Br)cc2)C[C@@H](OCCCCO)O1 the results were Pf growth 96h 8.3µM*, AmpC inh no detg 107%, SARS PLpro yeast -3%, Pf growth 48h inconclusive, AmpC detergent 5% and Sm TGR block 0%.
`COc1ccc(NC(=O)CSc2ccc3c(c2)OCCO3)cc1S(N)(=O)=O` gave AmpC inh no detg -16% and SARS PLpro yeast -1%.
`CCOC(=O)c1ccc(N2C(=O)CC(NC3CCN(C(=O)c4cccc(Cl)c4)CC3)C2=O)cc1` (stereo not drawn) gave Pf growth 96h 125%, AmpC inh no detg 121%, SARS PLpro yeast -23%, Pf growth 48h inconclusive, AmpC detergent inconclusive and Sm TGR block 50µM*.
`CCn1c(SC)nc2c(c1=O)SC(C)C2` (stereo not drawn) gave Pf growth 96h 2.3µM*, AmpC inh no detg -12%, SARS PLpro yeast -1%, Pf growth 48h inconclusive, AmpC detergent 0% and Sm TGR block 0%.
COc1ccc(C)cc1N1C(=N)/C(=C2/Nc3ccccc3S2)C(c2ccccc2)C1=O (stereo not drawn) was read as Pf growth 96h -104%, AmpC inh no detg -44%, SARS PLpro yeast -10%, Pf growth 48h 13µM*, AmpC detergent -1% and Sm TGR block -16%.
Screening O=CN1CCN(C(=O)c2ccc([N+](=O)[O-])cc2)CC1 returned Pf growth 96h 0%, AmpC inh no detg -16%, SARS PLpro yeast 4%, Pf growth 48h -1%, AmpC detergent inconclusive and Sm TGR block -6%.
`O=S(=O)(Nc1ccc2ccccc2n1)c1ccc2c(c1)CCO2` gave Pf growth 96h 0%, AmpC inh no detg -39%, SARS PLpro yeast 0%, Pf growth 48h 0%, AmpC detergent -9% and Sm TGR block -7%.
